Laboratory results from PubChem BioAssay (NCI).
About 83,000 compounds went through this panel and 20% of them were active in at least one assay; those are over-represented in the sample as a whole.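 Single-concentration screen, 48 h exposure, 96-well plates. Endpoint: percent growth. Below 10 = active.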 Unmarked numbers belong to inactive results. The source made the active and inactive calls.

What was measured:
Test in all cases: NCI-60 one-dose screen, 48 h (100 = growth as untreated, 0 = no growth, -100 = all killed)
Conditions in all cases: 10 µM unless noted
NCI-H23 lung = system: NCI-H23 lung
NCI-H226 lung = system: NCI-H226 lung
NCI-H322M lung = system: NCI-H322M lung
HOP-62 NSCLC = system: HOP-62 NSCLC
NCI-H460 lung = system: NCI-H460 lung
HOP-92 NSCLC = system: HOP-92 NSCLC
NCI-H522 lung = system: NCI-H522 lung
A549/ATCC NSCLC = system: A549/ATCC NSCLC
786-0 renal = system: 786-0 renal
COLO 205 colon = system: COLO 205 colon
DU-145 prostate = system: DU-145 prostate
MALME-3M melanoma = system: MALME-3M melanoma
MDA-MB-231 breast = system: MDA-MB-231 breast
RXF 393 renal = system: RXF 393 renal
SF-268 CNS = system: SF-268 CNS
SF-295 CNS = system: SF-295 CNS
SF-539 CNS = system: SF-539 CNS
UACC-257 melanoma = system: UACC-257 melanoma
M14 melanoma = system: M14 melanoma
K-562 leukemia = system: K-562 leukemia

SMILES	growth (NCI-H23 lung)	growth (NCI-H226 lung) [%]	growth (NCI-H322M lung) [%]	growth (HOP-62 NSCLC)	growth (NCI-H460 lung)	growth (HOP-92 NSCLC)	growth (NCI-H522 lung)	growth (A549/ATCC NSCLC)	growth (786-0 renal)	growth (COLO 205 colon)	growth (DU-145 prostate)	growth (MALME-3M melanoma)	growth (MDA-MB-231 breast)	growth (RXF 393 renal)	growth (SF-268 CNS)	growth (SF-295 CNS)	growth (SF-539 CNS)	growth (UACC-257 melanoma)	growth (M14 melanoma)	growth (K-562 leukemia) [%]
CC(=O)O[C@@H]1CC[C@]2(C)[C@H]3CC[C@]4(C)C(=O)CC[C@H]4[C@@H]3C[C@@H]3SC(N)=N[C@@]32C1	79.6%	83.4	89.7	70.1%	38.7%	78.8%	8.26% (active)	47.4%	58.8%	48.8%	79.2%	55.4%	68.2%	79.7%	73.9%	42.7%	51.3%	67.1%	41.1%	–
O=c1[nH]c2ccc([N+](=O)[O-])cc2c(=O)o1	101%	108	97.6	103%	103%	79.5%	100%	107%	112%	109%	117%	106%	107%	101%	–	105%	102%	104%	108%	–
Cc1ccc(C(=O)NCCCOc2ccc(N3C(N)=NC(N)=NC3(C)C)cc2Cl)cc1S(=O)(=O)F	84.4%	91.9	92.5	94.7%	46.2%	69.1%	78.3%	77.5%	91%	87.7%	126%	70.4%	98.6%	–	54.3%	111%	54.1%	–	76.7%	–
O=C(Nc1ccc(Br)cc1)c1cc(Br)cc(Br)c1O	-14.1% (active)	10.6	13.7	-4.33% (active)	-25.3% (active)	-30.7% (active)	-3.18% (active)	6.64% (active)	-12.3% (active)	102%	–	-12% (active)	-22.4% (active)	-9.8% (active)	32.3%	-8.2% (active)	8.02% (active)	-17.1% (active)	1.78% (active)	96.9
Nc1ccc2c(c1)oc1ccccc12	97.3%	93.1	102	103%	111%	89.4%	95.9%	89%	95.7%	123%	103%	–	80.2%	92.4%	83.3%	102%	104%	92.6%	101%	89.5
O[C@H](CN1CC1)[C@@H](O)CN1CC1	65.8%	79.7	103	61.8%	15.5%	87%	93.9%	66.3%	43.2%	76.7%	39.5%	–	109%	77.2%	45.5%	19.6%	24.6%	86.3%	48.9%	65.9
O=C1C=C2C(=CCOC2O)O1 (centres undefined)	60.4%	34.4	101	59.6%	71.1%	-22.2% (active)	-79.9% (active)	71.6%	47.1%	-87.3% (active)	9.48% (active)	-28.5% (active)	66%	-74.8% (active)	3.53% (active)	89%	-33.6% (active)	-22.1% (active)	-18.9% (active)	–
C=CCCCCCCCCC(=O)[O-].C=CCCCCCCCCC(=O)[O-].[Zn+2]	96.9%	115	103	119%	106%	72.5%	119%	101%	97.2%	127%	114%	108%	–	–	106%	97.7%	97.9%	98.5%	107%	92
Cc1ccc(S(=O)(=O)F)cc1C(=O)O	96.5%	95.8	77.6	97.7%	111%	118%	85.8%	98.3%	–	103%	104%	86.8%	107%	–	101%	95.1%	94%	93.3%	110%	109
COC(=O)CCC1=C(C)c2cc3[n-]c(cc4nc(cc5[n-]c(cc1n2)c(CCC(=O)OC)c5C)C=C4C)cc3C.[Cd+2]	19.1%	19.8	95.5	65.7%	-27.3% (active)	3.42% (active)	-70.1% (active)	56.1%	75.2%	22.4%	9.35% (active)	20.5%	34.9%	65.7%	11.6%	61.9%	62.2%	78.7%	57.9%	–
COc1cccc(C=NC(Cc2cnc[nH]2)C(=O)O)c1O (centres undefined)	107%	94.8	95.5	87.6%	107%	56%	59.3%	91.5%	97.2%	122%	121%	–	102%	3.56% (active)	112%	70.3%	93.1%	46.7%	89.7%	135
